# Compound activity from PubChem BioAssay.
# Many of the other results were omitted from the sample, so hits are more common in it than they were.
# Pf Dd2 growth: inhibitors of Plasmodium falciparum Dd2 growth; P. falciparum Dd2 growth, SYBR Green, 72 h; Potency, µM (highest dose often 28.9 µM), inactives show at the highest dose activity, negative = inhibition, most hits filed as inhibitors; 120,000 tested, 4.3% active; AID 1347417; active means well fitted inhibition curve with a large enough effect;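 further: plate controls were DMSO vehicle for no effect and reference drug for full effect; nearly all actives have a fitted effect of over 65% in size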
#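 Readout: SYBR Green fluorescence, 485 nm excitation, 535 nm emission, after ~16 h lysis at 37C. Before that, Dd2-infected red cells (2.5% hematocrit) grew 72 h with compound, 29 uM top final concentration.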
# The depositor's hits bear a star; i = inactive; [ ] = another dose, or the depositor's remark. Potency means the concentration at half of the fitted maximal effect.
SMILES,Pf Dd2 growth
CCCCCC(=O)N1CCC(O)(c2csc(CN3CCOCC3)n2)CC1,14.6%[44.1 µM]
Cn1cc(-c2cc(=O)c3ccnc(-c4cccc5[nH]ccc45)c3o2)cn1,i
COc1ccc(CC(=O)Nc2ccc([C@H]3OCC(=O)N(Cc4cccnc4)[C@@H]3CO)cc2)cc1,i
CC(C)C(=O)NCC1CN(Cc2ccccc2)C(=O)c2c(ccnc2-c2ccc(OCC(=O)O)cc2)O1 (stereo not drawn),1.12µM*
Cc1ncsc1C1N(C2CCN(C(=O)C3CCC3)CC2)C(=O)C12CCCC2 (stereo not drawn),-3.8%
COc1ccccc1NC(=O)c1sc2nc(N3CCOCC3)c3c(c2c1N)CC(C)(C)OC3,-3.3%
CC(C)CC(=O)N1CCC(C(=O)N2CCCCCCNC(=O)CC2)CC1,3.2%
CC(C)c1ccc(C2Sc3ccccc3NC3=C2C(=O)c2ccccc23)cc1 (stereo not drawn),3.55µM*
COc1cccc(CC(=O)NCc2nnc3cc(-c4nc(C5CC5)no4)ccn23)c1,6.31µM*
O=C1COc2ccc(Nc3cccc(F)c3)nc2CN1CCOc1ccccc1,-2.2%[44.1 µM]
COc1ccc(-c2cc(N3CCCC(NC(=O)c4cc(Cl)ccc4OC)C3)n[nH]2)cc1 (stereo not drawn),-10.0%
CC(C)(C)C(=O)N[C@H]1CO[C@H]2[C@@H]1OC[C@H]2O,14.3%[44.1 µM]
CCN1c2cc(C(=O)Nc3ccc(C)cc3C)ccc2C(=O)N2CCCCCC21 (stereo not drawn),i
Cc1ccc(C)c(C(=O)NCc2nnc3ccc(-c4ccc(C)c(C)c4)nn23)c1,i
CCCNC(=O)N(C1CCOCC1)C1CCN(C(=O)c2ccc(Cl)s2)CC1,-0.6%
Cc1noc(-c2ccc3c(c2)OCO3)c1C(=O)N1CCC(Cc2ccccc2)CC1,i
COc1ccc(NC(=O)c2ccc3c(c2)OCCN(Cc2ncccn2)C3)cc1F,i
O=C1N(CCc2ccccc2)CCOC12CCN([S+](=O)([O-])c1cccnc1)CC2,-10.6%[44.1 µM]
O=C(NCCN1CCCCC1)C1CCc2ncc(-c3ccc(F)cc3)n2C1 (stereo not drawn),-18.3%
CCc1cc(=O)n(CC(=O)Nc2cccc(C#N)c2)c(N2CCOCC2)n1,i
COc1ccc(-c2cc(N3CCCC(NC(=O)c4cc(C)cc(C)c4)C3)n[nH]2)cc1 (stereo not drawn),8.91µM*
COCCOCc1nc(C2CCN(S(=O)(=O)c3c(C)noc3C)CC2)no1,-5.8%
COc1ccc2c(c1)c(CN1CCc3nc(N4CCN(C)CC4)[nH]c(=O)c3CC1)cn2C,-0.4%[5.79 µM]
CCOc1ccccc1CNC(=O)c1cc2cn(C(C)C)cc2s1,-11.8%
CCc1ccc(CNC(=O)c2ccc(-n3c(C)cc4c3CCC(C)C4)cc2)cc1 (stereo not drawn),12.6µM*
SMILES,Pf Dd2 growth
CN(C)c1ccc(CN2CCC(c3nc4ncccc4[nH]3)C2)cc1 (stereo not drawn),-7.3%
Cc1ccc(C(=O)N[C@@H]2CN(C)C[C@H]2CN(C)C)c(C)c1,-6.1%
Cc1ccc(-c2c(C(=O)N3CCN(c4cccc(C)c4)C(C)C3)oc(=O)c3ccccc23)cc1 (stereo not drawn),4.47µM*
CCNC(=O)CCC[C@@H]1[C@H]2CCCN3CCC[C@@H](CN1Cc1cccnc1)[C@@H]23,4.3%
CCOC(=O)c1c(NC(=O)COc2ccc(Br)cc2)sc2c1CCCC2,19.9%
NC(=O)[C@@H]1CN(C(=O)Cc2ccccc2F)C[C@H]1COc1ccccc1,-5.7%
Cc1c(C(=O)Nc2ccc(Br)cc2F)oc2ccc(S(=O)(=O)N3CCC4(CC3)OCCO4)cc12,12.6µM*
O=S(=O)(c1cccc(Cl)c1)N1CCC(n2cnnc2C2CC2)CC1,-15.8%
CCCn1cc(S(=O)(=O)c2ccc(OCC)cc2)c(=O)c2cc(C)ccc21,-13.2%
COCc1ccc(C(=O)NCC2COc3c(cccc3OC)C2)s1 (stereo not drawn),-11.1%
COc1ccc(Cl)cc1C(=O)N1CC(F)(F)C[C@H]1c1nc(C)no1,16.8%
C#CCNC(=O)C1COC2(CCCCC2)N1C(=O)c1cccc(F)c1 (stereo not drawn),-8.4%
CC(=O)c1ccc(C(=O)N(Cc2cccnc2)c2nc3c(Cl)cccc3s2)cc1,-21.6%
CCCCN(C)CCCNC(=O)Cn1ncc2c3ccccc3n(Cc3cccc(Cl)c3)c2c1=O,5.62µM*
CC(C)CN1C(=O)c2cccn2CC1C(=O)N1CCN(C)CC1 (stereo not drawn),25.5%
COc1ccc(-c2noc(CC3CCN(C(=O)CCc4ccccc4)CC3)n2)cc1,11.2µM*
Cc1noc(C)c1-c1cc2c(c(-c3cccnc3)c1)C(=O)N(C)C2,-13.5%[44.1 µM]
